Test results: PubChem BioAssay AID1259421 (Broad Institute, 2018)
Values joined by “and” are separate entries in the source; they are usually repeats but may differ in a detail not shown here. Equal values may be shown once. Out of some 6,400 compounds screened, about 610 (9.5%) were called active. Cut-off read from the data, not from the text of the source: active = activity change below about -70%; inconclusive = no clear call, values can overlap the other calls; inactive = above that. For the sample, actives were picked, then their nearest neighbours and some compounds at random. Some structures have more than one record in an assay (separate samples or runs), and their calls can disagree.

Assay: Toxoplasma gondii ME49Luc growth in HeLa cells, luciferase, no IFN-y, primary screen (AID 1259421)
Settings: T. gondii ME49Luc in HeLa, 72 h, stronger effect = lower value, concentration not given here

Row | SMILES | activity change, negative = inhibition
1 | COc1ccnc2[nH]cc(C(=O)C(=O)N3CCN(C(=O)c4ccccc4)C[C@H]3C)c12 | 5.24% (inactive)
2 | CC(=O)C1(O)Cc2c(O)c3c(c(O)c2C(OC2CC(N)C(O)C(C)O2)C1)C(=O)c1c(O)cccc1C3=O (centres undefined) | -82.5% (active)
3 | COc1ccc2oc3ccccc3c(=O)c2c1 | 118% (inactive)
4 | NC(=S)N/N=C/c1ccncc1 | 6.58% (inactive)
5 | COc1cc(N)c(Cl)cc1C(=O)N[C@@H]1CCNCC1OC (some centres undefined) | 8% (inactive)
6 | Cn1c(=O)c2c(ncn2CCOC(=O)C(C)(C)Oc2ccc(Cl)cc2)n(C)c1=O | 7.49% (inactive)
7 | COc1cccc2c1C(=O)c1c(O)c3c(c(O)c1C2=O)CC(O)(C(=O)CO)CC3OC1CC(N)C(O)C(C)O1 (centres undefined) | -89.5% (active)
8 | C[N+](C)(CCOc1ccccc1)Cc1ccccc1 | 13.6% (inactive)
9 | CC(C)c1c(O)ccc2c1CCC1C(C)(C)CCC[C@]21C (some centres undefined) | 25.1% (inactive)
10 | O=C(O)c1cc2occc2[nH]1 | 12% (inactive)
11 | CCC1OC(=O)[C@H](C)C(=O)[C@H](C)[C@@H](OC2O[C@H](C)C[C@H](N(C)C)[C@H]2O)[C@](C)(OC)C[C@@H](C)C(=O)[C@H](C)[C@H]2N(CCCCn3cnc(-c4cccnc4)c3)C(=O)O[C@@]12C (some centres undefined) | -5.19% (inactive)
12 | Nc1nc(NCCNc2ncc(-n3ccnc3)c(-c3ccc(Cl)cc3Cl)n2)ccc1[N+](=O)[O-] | 38.7% (inactive)
13 | CC1(C)CC(=O)C(C2C3=C(CC(C)(C)CC3=O)Oc3ccccc32)C(=O)C1 (centres undefined) | 4.42% (inactive) and -1.95% (inactive)
14 | O=C(CC(c1ccccc1)c1ccccc1)N1CCN(C(c2ccccc2)c2ccccc2)CC1 | 61.6% (inactive)
15 | COc1c(O)cc2c(c1O)[C@H]1O[C@H](CO)[C@@H](O)[C@H](O)[C@@H]1OC2=O | -5.41% (inactive)
16 | COCCCCC(=NOCCN)c1ccc(C(F)(F)F)cc1 | 4.87% (inactive)
17 | COc1c2ccoc2cc2oc(C)cc(=O)c12 | 0.747% (inactive)
18 | CC/C=C\C/C=C\C/C=C\C/C=C\C/C=C\CCCC(=O)O | 2.92% (inactive)
19 | O=C(NCc1ccccc1)c1csc(Nc2ccncn2)n1 | -56.6% (inactive)
20 | CC(=O)C(C#N)C(=O)Nc1cc(Br)ccc1Br (centres undefined) | -2.2% (inactive) and 12.8% (inactive)
21 | O=C(O)c1ccc(NC(=O)[C@H](Cc2ccc(O)cc2)NC(=O)c2ccccc2)cc1 | 10.1% (inactive)
22 | Cc1cc(C)c(CNC(=O)c2cc(-c3ccc(CN4CCOCC4)cc3)cc3c2cnn3C2CCCC2)c(=O)[nH]1 | -31% (inactive)
23 | CCCCCCCC/C=C/CCCCCCCC(=O)NCCO | -10.5% (inactive)
24 | CCc1nc(-c2cccc(C)c2)c(-c2ccnc(NC(=O)c3ccccc3)c2)s1 | -91.2% (active)
25 | CCC(=O)OCC(=O)C1(OC(=O)CC)C(C)CC2C3CCC4=CC(=O)C=CC4(C)C3(Cl)C(O)CC21C (centres undefined) | -2.98% (inactive)

Row | SMILES | activity change, negative = inhibition
26 | N#Cc1cc(-c2n[nH]c(-c3ccncc3)n2)ccn1 | 17.6% (inactive)
27 | CN1CCc2c(c3ccccc3n2Cc2ccc(C(=O)NO)cc2)C1 | -47% (inactive)
28 | C#Cc1cccc(Nc2ncnc3cc(OCCOC)c(OCCO)cc23)c1 | -30.3% (inactive)
29 | OC[C@@H](O)C(O)[C@@H](O)CO (some centres undefined) | 8.06% (inactive)
30 | COC1C(O)C(CO)OC1n1cnc2c(NC3CCCCC3)ncnc21 (centres undefined) | 10.5% (inactive)
31 | Cc1cc(-c2ccc(N=Nc3ccc4c(S(=O)(=O)O)cc(S(=O)(=O)O)c(N)c4c3O)c(C)c2)ccc1N=Nc1ccc2c(S(=O)(=O)O)cc(S(=O)(=O)O)c(N)c2c1O | -45.6% (inactive)
32 | COC1CCN(C(=O)c2cc(Cc3n[nH]c(=O)c4ccccc34)ccc2F)CC1 | 11.9% (inactive)
33 | O=C(Nc1ccccc1)Nc1ccc(-c2ccc(C(=O)[C@@H]3CCC[C@@H]3C(=O)O)cc2)cc1 | 16.1% (inactive)
34 | CN1C2CC(OC(=O)C(CO)c3ccccc3)CC1C1OC12 (centres undefined) | 11.1% (inactive)
35 | NC(CC(=O)Nc1ccc(Oc2cc(F)c(F)cc2Br)cc1)C(=O)O (centres undefined) | 0.0757% (inactive)
36 | CNC(=O)c1cccc2cc(Oc3ccnc4cc(OCC5(N)CC5)c(OC)cc34)ccc12 | -25% (inactive)
37 | Clc1ccc(C(Cn2ccnc2)OCc2ccc(Sc3ccccc3)cc2)c(Cl)c1 (centres undefined) | -73.4% (active)
38 | N=C1CCCN1Cc1[nH]c(=O)[nH]c(=O)c1Cl | 3.86% (inactive)
39 | CCc1ccc(OCc2ccccc2C(=O)Nc2ccc3nc(C)cc(N)c3c2)cc1 | -82.4% (active)
40 | CCCN1CCN(c2ccc(C(=O)NC3(C(=O)NCC#N)CCCCC3)cc2)CC1 | 15.1% (inactive)
41 | N#CC(C#N)=C(N)/C(C#N)=C/c1cc(O)c(O)c(O)c1 | 5.32% (inactive)
42 | CN=C(NC#N)NCCSCc1csc(N=C(N)N)n1 | 21.3% (inactive) and 9.18% (inactive)
43 | COc1c(C)c2c(c(O)c1C/C=C(\C)CCC(=O)O)C(=O)OC2 | -74.4% (active) and -89.1% (active)
44 | O=C(O)CC(O)(CC(=O)[O][Bi]1[O]C(=O)CC(O)(CC(=O)O)C(=O)[O]1)C(=O)O (centres undefined) | 22.8% (inactive)
45 | COc1ccc(NC(=O)c2ccc(C(=N)N(C)C)cc2)c(C(=O)Nc2ccc(Cl)cn2)c1 | -0.285% (inactive)
46 | CCC[N+]12C3C[C@H](C4C(O)[C@]5(C[C@@H]41)c1ccccc1N(C)[C@@H]35)[C@H](CC)[C@H]2O (some centres undefined) | 10.9% (inactive)
47 | COc1ccc(CN(CCN(C)C)c2ncccn2)cc1 | 10.1% (inactive) and 11.2% (inactive)
48 | Cc1cccc(/C=C/c2ccccc2)n1 | 35.7% (inactive)
49 | O=C(CCCc1ccc(-c2ccccc2F)cc1)Nc1ccc(O)cc1 | -67.6% (inactive) and -60.5% (inactive)
50 | CCCC(=O)Nc1cccc(NC(=O)c2ccccc2Br)c1 | 17.4% (inactive)

Row | SMILES | activity change, negative = inhibition
51 | Cc1nc(N)sc1-c1ccnc(Nc2ccc(N3CCOCC3)cc2)n1 | -80.3% (active)
52 | Cc1c(-c2ccc(O)cc2)n(Cc2ccc(OCCN3CCCCCC3)cc2)c2ccc(O)cc12 | -80.5% (active)
53 | COc1ccc(CCO[C@@H]2CCCC[C@H]2N2CC[C@@H](O)C2)cc1OC | 23% (inactive)
54 | Cc1cc(N2CCN([C@@H]3CN[C@H](C(=O)N4CCSC4)C3)CC2)n(-c2ccccc2)n1 | -3% (inactive)
55 | CC(C)[C@@H](CS(=O)(=O)C(C)C)N1C(=O)[C@@](C)(CC(=O)O)C[C@H](c2cccc(Cl)c2)[C@H]1c1ccc(Cl)cc1 | 5.9% (inactive)
56 | O=C(NC1CCOCC1)c1ccc(-c2cc(-c3cn[nH]c3-c3ccccn3)ccn2)cc1 | -1.45% (inactive)
57 | COc1ccnc(CS(=O)c2nc3ccc(OC(F)F)cc3[nH]2)c1OC (centres undefined) | 26.3% (inactive) and 7.86% (inactive)
58 | O=C1NC(=O)c2cc(Nc3ccccc3)c(Nc3ccccc3)cc21 | 7.82% (inactive)
59 | CN(C)CC(=O)Nc1ccc2[nH]c(=O)c3ccccc3c2c1 | -4.97% (inactive)
60 | Cc1cc(I)ccc1Nc1c(C(=O)NOCC2CC2)cc(F)c(F)c1F | -58.9% (inactive) and -87.6% (active)
61 | O=C(O)CCNC(=O)c1ccc(N=Nc2ccc(O)c(C(=O)O)c2)cc1 | 22.4% (inactive)
62 | CN(C)C(=O)C(=O)c1cn(C)c2cc(Cl)c(C(=O)N3CCC(Cc4ccc(F)cc4)CC3)cc12 | -34.4% (inactive)
63 | C/C=N/N(C)C=O | 3.01% (inactive)
64 | N#CCNC(=O)c1ccc(-c2ccnc(Nc3ccc(N4CCOCC4)cc3)n2)cc1 | -88.6% (active)
65 | Clc1ccc(CCC(Cn2ccnc2)Sc2c(Cl)cccc2Cl)cc1 (centres undefined) | -83.9% (active) and -87.7% (active)
66 | Cn1c(O)c(C2=c3ccccc3=NC2=O)c2ccccc21 | 13.5% (inactive)
67 | CCNC(=O)C1OC(n2cnc3c(N)nc(NCCc4ccc(CCC(=O)O)cc4)nc32)C(O)C1O (centres undefined) | 1.12% (inactive)
68 | O=C1NC(=O)C(c2cnc3ccccn23)=C1c1cn2c3c(cc(F)cc13)CN(C(=O)N1CCCCC1)CC2 | -84.1% (active)
69 | OCCN1C[C@@H](O)[C@@H](O)C(O)C1CO (some centres undefined) | 10.9% (inactive)
70 | CCCCCCCCCCCCCCCC(=O)OC[C@H](NC(=O)C(Cl)Cl)[C@H](O)c1ccc([N+](=O)[O-])cc1 | 7.24% (inactive) and 16.1% (inactive)
71 | COc1cc2c(cc1OC)C(c1ccc(N)cc1)=NNC(=O)C2 | -18.7% (inactive) and 7.52% (inactive)
72 | COC(=O)[C@]12CCC(C)(C)C[C@@H]1[C@@H]1C(=O)C=C3[C@]4(C)C=C(C#N)C(=O)C(C)(C)[C@@H]4CC[C@@]3(C)[C@]1(C)CC2 | -87.4% (active)
73 | COc1cc(Nc2c(C#N)cnc3cc(OCCCN4CCN(C)CC4)c(OC)cc23)c(Cl)cc1Cl | -79.2% (active) and -77.5% (active)
74 | CN1CCN(S(=O)(=O)c2ccc(-c3cnc(N)c(C(=O)Nc4cccnc4)n3)cc2)CC1 | -77.6% (active)
